These results are taken from ChEMBL document CHEMBL3988442, “University of Dundee, Small-Polar-MMV Screening Library” (2021).

For part of these data: Results with a measured potency or affinity are listed apart.

In test [1] the target is T1, Methionyl-tRNA synthetase, putative (Leishmania donovani (strain BPK282A1)) (UniProt E9BF75).
T1 sequence (whole entry): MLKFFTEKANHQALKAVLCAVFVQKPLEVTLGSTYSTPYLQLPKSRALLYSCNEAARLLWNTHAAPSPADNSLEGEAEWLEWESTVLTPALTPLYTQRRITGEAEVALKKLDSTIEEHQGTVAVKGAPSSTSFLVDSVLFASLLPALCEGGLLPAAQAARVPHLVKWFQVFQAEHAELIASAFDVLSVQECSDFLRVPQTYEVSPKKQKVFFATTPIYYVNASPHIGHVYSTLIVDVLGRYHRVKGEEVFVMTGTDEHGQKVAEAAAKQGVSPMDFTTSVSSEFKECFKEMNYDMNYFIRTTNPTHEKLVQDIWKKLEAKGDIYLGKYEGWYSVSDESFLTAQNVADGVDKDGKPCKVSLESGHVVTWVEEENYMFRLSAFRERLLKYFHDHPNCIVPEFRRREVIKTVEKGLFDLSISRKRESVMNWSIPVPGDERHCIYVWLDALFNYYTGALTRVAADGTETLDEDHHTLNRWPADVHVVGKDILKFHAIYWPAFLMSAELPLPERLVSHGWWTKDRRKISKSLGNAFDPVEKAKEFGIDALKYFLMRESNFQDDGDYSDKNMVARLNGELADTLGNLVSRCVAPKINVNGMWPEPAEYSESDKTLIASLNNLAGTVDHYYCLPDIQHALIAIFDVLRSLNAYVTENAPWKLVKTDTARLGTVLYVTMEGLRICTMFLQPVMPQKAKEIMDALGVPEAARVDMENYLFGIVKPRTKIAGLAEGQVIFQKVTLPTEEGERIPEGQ
The experiment in a line: Leishmania donovani Methionine tRNA synthetase (LdMetRS):v7. Dose response assay. In kind it is functional. On the set-up: conc 80 nM, time 150 minutes.

In test [2] the target is Protein translocase subunit SecA (Escherichia coli (strain K12)) (UniProt P10408). As to the kind of experiment: Assay to Identify E. coli SecA ATPase Inhibitors. In kind it is functional. The conditions noted are these: 30 µM. On the set-up: scale not given: direction of the effect not stated beside the values.
Sequence of Protein translocase subunit SecA (Escherichia coli (strain K12)) (P10408 whole entry): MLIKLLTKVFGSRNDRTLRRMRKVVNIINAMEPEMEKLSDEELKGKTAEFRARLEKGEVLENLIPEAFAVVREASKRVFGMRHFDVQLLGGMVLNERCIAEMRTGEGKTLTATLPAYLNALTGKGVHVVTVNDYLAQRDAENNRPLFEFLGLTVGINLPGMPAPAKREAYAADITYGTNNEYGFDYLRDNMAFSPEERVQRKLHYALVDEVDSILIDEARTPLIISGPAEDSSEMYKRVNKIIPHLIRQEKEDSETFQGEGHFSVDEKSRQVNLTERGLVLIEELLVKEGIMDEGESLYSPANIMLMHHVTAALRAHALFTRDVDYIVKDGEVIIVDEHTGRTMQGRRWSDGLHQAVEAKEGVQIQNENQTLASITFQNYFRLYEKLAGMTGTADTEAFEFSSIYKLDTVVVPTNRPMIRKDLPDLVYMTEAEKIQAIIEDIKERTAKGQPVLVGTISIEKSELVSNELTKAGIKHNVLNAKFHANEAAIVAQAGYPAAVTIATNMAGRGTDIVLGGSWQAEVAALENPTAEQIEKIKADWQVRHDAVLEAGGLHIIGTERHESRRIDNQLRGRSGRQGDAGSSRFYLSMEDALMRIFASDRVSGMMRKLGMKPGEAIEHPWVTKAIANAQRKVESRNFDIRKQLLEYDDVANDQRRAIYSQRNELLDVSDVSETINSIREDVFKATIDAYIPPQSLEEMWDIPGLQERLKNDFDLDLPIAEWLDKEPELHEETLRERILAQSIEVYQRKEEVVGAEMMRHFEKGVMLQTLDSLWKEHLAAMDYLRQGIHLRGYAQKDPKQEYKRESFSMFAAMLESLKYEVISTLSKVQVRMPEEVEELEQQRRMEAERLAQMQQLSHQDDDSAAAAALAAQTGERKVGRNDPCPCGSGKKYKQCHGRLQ
The target of test [3] is T2, Ubiquitin-activating enzyme e1, putative (Leishmania donovani (strain BPK282A1)) (UniProt E9BSI1).
T2 sequence (whole entry): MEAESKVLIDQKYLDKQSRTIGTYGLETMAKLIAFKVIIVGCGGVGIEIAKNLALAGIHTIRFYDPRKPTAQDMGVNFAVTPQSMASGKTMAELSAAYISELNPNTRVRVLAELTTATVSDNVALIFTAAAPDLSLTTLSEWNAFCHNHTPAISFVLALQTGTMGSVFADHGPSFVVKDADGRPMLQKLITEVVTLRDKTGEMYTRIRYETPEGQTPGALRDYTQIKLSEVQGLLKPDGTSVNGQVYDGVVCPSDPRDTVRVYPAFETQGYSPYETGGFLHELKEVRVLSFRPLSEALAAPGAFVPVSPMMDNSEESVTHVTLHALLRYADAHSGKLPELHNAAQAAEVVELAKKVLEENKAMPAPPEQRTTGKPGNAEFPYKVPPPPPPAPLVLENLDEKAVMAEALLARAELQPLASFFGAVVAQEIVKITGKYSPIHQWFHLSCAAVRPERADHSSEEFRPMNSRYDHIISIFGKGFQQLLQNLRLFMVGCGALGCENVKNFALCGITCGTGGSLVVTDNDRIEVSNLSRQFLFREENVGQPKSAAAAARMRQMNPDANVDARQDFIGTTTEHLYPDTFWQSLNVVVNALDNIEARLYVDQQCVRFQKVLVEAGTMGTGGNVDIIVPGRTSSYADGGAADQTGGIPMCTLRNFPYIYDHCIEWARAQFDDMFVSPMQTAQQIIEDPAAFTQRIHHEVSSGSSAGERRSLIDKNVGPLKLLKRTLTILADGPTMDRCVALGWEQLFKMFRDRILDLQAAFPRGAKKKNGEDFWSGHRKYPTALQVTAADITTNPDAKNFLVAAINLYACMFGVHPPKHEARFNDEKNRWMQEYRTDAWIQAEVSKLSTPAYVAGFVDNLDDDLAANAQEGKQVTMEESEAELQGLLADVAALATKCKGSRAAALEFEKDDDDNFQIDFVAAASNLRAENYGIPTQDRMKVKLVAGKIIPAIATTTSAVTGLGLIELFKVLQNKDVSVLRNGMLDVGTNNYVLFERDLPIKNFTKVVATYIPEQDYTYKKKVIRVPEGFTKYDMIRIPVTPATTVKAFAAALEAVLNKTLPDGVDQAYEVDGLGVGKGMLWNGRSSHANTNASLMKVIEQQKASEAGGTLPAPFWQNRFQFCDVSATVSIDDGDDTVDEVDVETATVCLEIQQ
As to the kind of experiment: Leishmania donovani Ubiquitin Activating Enzyme (LdE1). In kind it is functional. On the set-up: scale not given: direction of the effect not stated beside the values. The note with it: 30 µM.

The target of test [4] is T3, Aspartate--tRNA(Asp/Asn) ligase (Mycobacterium tuberculosis (strain ATCC 25618 / H37Rv)) (UniProt P9WFW3). Also: in the data most compounds retested in dose-response had high values.
T3 sequence (whole entry): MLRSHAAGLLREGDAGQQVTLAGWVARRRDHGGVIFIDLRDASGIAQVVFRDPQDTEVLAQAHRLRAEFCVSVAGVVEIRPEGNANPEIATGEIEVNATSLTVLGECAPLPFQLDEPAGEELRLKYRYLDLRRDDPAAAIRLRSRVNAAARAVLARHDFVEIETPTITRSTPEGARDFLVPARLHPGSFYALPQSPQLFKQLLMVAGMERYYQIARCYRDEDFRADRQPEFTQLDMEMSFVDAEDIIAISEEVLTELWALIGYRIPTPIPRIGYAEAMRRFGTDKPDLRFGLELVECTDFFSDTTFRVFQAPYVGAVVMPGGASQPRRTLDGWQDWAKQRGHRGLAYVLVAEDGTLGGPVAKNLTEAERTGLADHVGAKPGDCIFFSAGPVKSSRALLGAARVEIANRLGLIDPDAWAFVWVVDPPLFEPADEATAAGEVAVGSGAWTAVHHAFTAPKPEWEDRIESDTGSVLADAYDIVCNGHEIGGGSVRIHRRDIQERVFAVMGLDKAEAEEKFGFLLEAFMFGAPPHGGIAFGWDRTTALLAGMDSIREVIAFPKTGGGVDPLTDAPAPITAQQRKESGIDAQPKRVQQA
As to the kind of experiment: Assay for Asp RNA synthetase-1 from Mycobacterium tuberculosis. The note with it: 30 µM. On the set-up: scale not given: direction of the effect not stated beside the values. It is filed as functional.

The target of test [5] is AMP-activated protein kinase, AMPK (Homo sapiens) (UniProt P54646+O43741+P54619+Q9UGJ0+Q9Y478+Q13131+Q9UGI9). As to the kind of experiment: AMP-dependent Kinase enzyme assay. An in vitro enzyme assay that detects ADP turnover that is directly proportional to AMPK activity. This uses naive AMPK that is activated during the assay with MK-8722. The conditions noted are these: 30 µM. It is filed as functional. On the set-up: scale not given: direction of the effect not stated beside the values.

Test [6] addresses Sialic acid-binding Ig-like lectin 9 (Homo sapiens) (UniProt Q9Y336). The experiment in a line: Hs-Siglec9 ALPHAscreen SOP 20170721. The note with it: 10 µM. Further details: scale not given: direction of the effect not stated beside the values.
In the next test the test system is Trypanosoma cruzi. As to the kind of experiment: Trypanosoma cruzi phosphomannomutase and mannose-1-phosphate guanylyltransferase assay. In kind it is functional. The note with it: 10 µM. On the set-up: scale not given: direction of the effect not stated beside the values.
The target of test [7] is T4, Arginase-2, mitochondrial (Homo sapiens) (UniProt P78540).
T4 sequence (whole entry): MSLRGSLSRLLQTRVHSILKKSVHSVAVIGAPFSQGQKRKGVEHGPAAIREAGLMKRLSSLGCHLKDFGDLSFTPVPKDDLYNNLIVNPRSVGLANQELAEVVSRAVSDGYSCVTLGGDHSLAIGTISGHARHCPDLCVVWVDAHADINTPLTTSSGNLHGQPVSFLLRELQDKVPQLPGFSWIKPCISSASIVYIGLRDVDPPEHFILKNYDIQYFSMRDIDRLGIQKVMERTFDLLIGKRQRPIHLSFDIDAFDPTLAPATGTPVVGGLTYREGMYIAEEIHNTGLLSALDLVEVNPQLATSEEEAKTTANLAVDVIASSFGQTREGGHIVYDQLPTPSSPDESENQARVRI
The experiment in a line: in vitro enzyme assay to detect the production of urea directly proportional to the activity of Arginase II. It is filed as functional. Further details: scale not given: in the data most compounds retested in dose-response had high values. The conditions noted are these: 33.3 µM.

In test [8] the target is T5, Proteasome subunit beta (Trypanosoma cruzi) (UniProt O96673).
T5 sequence (whole entry): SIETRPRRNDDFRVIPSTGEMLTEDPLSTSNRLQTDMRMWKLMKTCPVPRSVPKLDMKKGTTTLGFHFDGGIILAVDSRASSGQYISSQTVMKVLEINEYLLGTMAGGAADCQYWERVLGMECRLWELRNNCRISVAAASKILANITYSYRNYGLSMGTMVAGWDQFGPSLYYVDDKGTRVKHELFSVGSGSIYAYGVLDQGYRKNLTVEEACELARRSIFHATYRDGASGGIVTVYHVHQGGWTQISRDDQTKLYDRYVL
The experiment in a line: Trypanosoma cruzi proteasome chymotrypsin-like activity (TcProtChymo) assay. In kind it is functional. Further details: scale not given: in the data most compounds retested in dose-response had high values. The note with it: 9.37 µM.

For the next test, the species on record is Homo sapiens. As to the kind of experiment: To identify inhibition of the IFN signalling (Jak-Stat) pathway via expression of an eGFP reporter gene under the control of an IFN-stimulated response element (ISRE) containing MxA promoter. In kind it is functional. On the set-up: scale not given: direction of the effect not stated beside the values. The note with it: 30 µM.

The target of test [9] is Shiga toxin 2 (Escherichia coli O157:H7) (UniProt P09385+P09386). As to the kind of experiment: E. coli 0.157:H7 Shiga Toxin SOP - stx2 screening assay. In kind it is functional. On the set-up: scale not given: direction of the effect not stated beside the values. The note with it: 30 µM.
Test [10] has as its target T6, Tyrosyl-tRNA synthetase, putative (Trypanosoma cruzi (strain CL Brener)) (UniProt Q4DSP6).
T6 sequence (whole entry): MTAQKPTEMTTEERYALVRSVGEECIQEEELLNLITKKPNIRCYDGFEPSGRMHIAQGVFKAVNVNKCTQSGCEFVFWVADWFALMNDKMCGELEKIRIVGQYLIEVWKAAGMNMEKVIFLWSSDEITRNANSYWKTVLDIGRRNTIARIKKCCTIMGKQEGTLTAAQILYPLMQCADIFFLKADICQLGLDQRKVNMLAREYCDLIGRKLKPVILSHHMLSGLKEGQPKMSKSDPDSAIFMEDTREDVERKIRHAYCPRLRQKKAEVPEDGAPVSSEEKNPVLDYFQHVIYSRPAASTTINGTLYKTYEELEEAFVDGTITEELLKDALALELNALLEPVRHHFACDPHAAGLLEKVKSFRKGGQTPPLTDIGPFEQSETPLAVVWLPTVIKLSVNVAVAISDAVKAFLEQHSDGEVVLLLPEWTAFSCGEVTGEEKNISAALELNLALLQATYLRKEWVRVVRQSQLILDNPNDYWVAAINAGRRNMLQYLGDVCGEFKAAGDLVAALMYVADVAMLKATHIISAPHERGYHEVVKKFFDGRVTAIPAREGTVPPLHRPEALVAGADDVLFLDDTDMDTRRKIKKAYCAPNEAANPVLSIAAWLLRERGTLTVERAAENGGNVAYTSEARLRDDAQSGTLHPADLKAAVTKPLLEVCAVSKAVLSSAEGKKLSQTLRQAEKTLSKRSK
As to the kind of experiment: Trypanosoma cruzi tyrosyl tRNA synthetase (TcYRS) _High Tyrosine SOP. It is filed as functional. Further details: scale not given: in the data most compounds retested in dose-response had high values. The note with it: 30 µM.

Test [11] addresses T6, Tyrosyl-tRNA synthetase, putative (Trypanosoma cruzi (strain CL Brener)). The experiment in a line: Trypanosoma cruzi tyrosyl tRNA synthetase (TcYRS) SOP. The conditions noted are these: 30 µM. In kind it is functional. Further details: scale not given: direction of the effect not stated beside the values.
In test [12] the target is Chromo domain-containing protein 1 (Saccharomyces cerevisiae (strain ATCC 204508 / S288c) (Baker's yeast)) (UniProt P32657). As to the kind of experiment: ScCHD-1 Enzyme Inhibition Assay. In kind it is functional. Further details: scale not given: in the data most compounds retested in dose-response had high values. The note with it: 30 µM.
Sequence of Chromo domain-containing protein 1 (Saccharomyces cerevisiae (strain ATCC 204508 / S288c) (Baker's yeast)) (P32657 whole entry, the tested form may be a part): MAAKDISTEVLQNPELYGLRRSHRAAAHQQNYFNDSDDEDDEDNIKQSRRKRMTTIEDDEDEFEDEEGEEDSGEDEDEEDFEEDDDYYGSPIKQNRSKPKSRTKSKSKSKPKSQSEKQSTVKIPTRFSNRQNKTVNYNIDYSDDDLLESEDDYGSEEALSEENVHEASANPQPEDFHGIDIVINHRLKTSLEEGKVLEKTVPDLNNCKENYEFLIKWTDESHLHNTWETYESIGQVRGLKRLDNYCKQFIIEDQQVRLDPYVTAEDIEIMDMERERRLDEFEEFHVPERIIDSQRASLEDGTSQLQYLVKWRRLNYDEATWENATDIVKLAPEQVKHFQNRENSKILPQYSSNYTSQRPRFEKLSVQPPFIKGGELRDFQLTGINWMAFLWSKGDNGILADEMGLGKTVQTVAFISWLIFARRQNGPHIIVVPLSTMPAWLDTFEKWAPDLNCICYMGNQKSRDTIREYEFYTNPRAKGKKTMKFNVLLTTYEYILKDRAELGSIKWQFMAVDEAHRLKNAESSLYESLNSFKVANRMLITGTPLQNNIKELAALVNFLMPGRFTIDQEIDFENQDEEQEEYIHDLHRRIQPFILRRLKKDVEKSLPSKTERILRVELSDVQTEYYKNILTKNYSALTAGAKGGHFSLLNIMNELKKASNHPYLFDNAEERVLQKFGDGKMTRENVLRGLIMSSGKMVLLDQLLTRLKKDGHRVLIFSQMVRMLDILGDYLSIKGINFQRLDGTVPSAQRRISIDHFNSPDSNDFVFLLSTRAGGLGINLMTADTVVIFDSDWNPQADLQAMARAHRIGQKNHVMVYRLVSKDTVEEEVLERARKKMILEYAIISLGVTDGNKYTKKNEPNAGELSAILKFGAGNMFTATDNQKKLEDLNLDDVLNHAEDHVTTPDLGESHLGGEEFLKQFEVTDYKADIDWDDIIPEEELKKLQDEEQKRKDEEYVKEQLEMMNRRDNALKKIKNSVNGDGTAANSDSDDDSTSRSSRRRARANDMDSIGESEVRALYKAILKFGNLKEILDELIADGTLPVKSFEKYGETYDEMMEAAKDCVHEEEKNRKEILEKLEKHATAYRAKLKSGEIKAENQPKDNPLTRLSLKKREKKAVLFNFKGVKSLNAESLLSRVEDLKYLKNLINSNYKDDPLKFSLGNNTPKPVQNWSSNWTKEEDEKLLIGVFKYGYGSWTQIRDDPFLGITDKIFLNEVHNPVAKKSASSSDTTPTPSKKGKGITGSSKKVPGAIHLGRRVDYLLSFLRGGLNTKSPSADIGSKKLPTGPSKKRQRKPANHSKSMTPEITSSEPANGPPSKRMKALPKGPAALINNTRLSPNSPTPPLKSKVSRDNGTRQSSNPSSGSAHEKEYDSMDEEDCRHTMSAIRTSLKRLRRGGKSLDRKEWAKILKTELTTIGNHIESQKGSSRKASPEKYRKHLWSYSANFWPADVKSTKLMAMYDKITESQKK

Sequence of Sialic acid-binding Ig-like lectin 9 (Homo sapiens) (Q9Y336 whole entry): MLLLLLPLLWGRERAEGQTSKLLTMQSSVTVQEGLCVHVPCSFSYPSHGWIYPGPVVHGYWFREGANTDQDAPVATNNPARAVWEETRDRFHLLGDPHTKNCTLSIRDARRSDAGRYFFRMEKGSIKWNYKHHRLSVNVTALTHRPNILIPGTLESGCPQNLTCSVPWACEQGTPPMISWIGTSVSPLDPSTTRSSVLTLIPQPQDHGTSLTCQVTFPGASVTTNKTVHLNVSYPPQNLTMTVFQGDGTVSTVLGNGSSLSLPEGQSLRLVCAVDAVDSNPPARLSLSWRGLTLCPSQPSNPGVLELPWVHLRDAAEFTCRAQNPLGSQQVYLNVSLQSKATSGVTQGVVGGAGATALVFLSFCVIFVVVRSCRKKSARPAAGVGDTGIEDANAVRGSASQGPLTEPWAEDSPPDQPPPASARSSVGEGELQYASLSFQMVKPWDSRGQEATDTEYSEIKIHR

As to `COc1ccc(Cl)cc1Cl`, the PXC50 in [1] (MAX_EFFECT 11.87904968) and in [1] (MAX_EFFECT 16.92015209) was < 3 throughout.
For the molecule `CC(C)NC(=O)[C@H]1C[C@@H]2[C@@H](C1)OCCN2Cc1cccnc1`, the Percent Effect in test [2] is 1.37%; in [3], -5.33%; in [4], 3.61%; in test [5], 10.3%; in test [6], 6.39%; in the test on Trypanosoma cruzi it was -4.25%. Moreover, the Percent Effect in test [7] is -52.9%; in [8], 1.54%; in the test filed under Homo sapiens it was 7.17%; in [9], -9.38%; in [10] it was 3.12%; in test [11] it was 2.5%. The Percent Effect in test [12] was -0.286%.
With `NC1CC1c1ccc(Cl)cc1Cl` (stereo not given), the PXC50 in test [1] (MAX_EFFECT 19.58174905) and in test [1] (MAX_EFFECT 31.74946004) was < 3 throughout.
`Cc1ccc(CN2CCC3(CC2)C(=O)N(C)c2ccccc23)s1`: the Percent Effect in test [2] is -4.09%; in test [3] it was 8.11%; in test [4] it was 7.84%; in [5], -1.34%; in [6], 6.95%; in the test on Trypanosoma cruzi, -0.781%. The Percent Effect in test [7] was 2.08%; in test [8] it was 16.8%; in the test listed under Homo sapiens, 20.4%; in test [9] it was -2.26%; in test [10] it was 7.92%; in [11], 11%. Further, in [12], the Percent Effect is 5.6%.
